Test [1] in a line: hESC survival regulators, cell-based (AID 493140; call rule not given here;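 also: cells exposed to compounds for four days before counting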). As to conditions: human embryonic stem cell survival screen; stronger effect = higher value.
Test [2] is described as follows: liver-stage malaria parasite growth inhibition, primary screen, cell-based, HepG2, luciferase luminescence, HepG2 viability (AID 624349; in the data active = parasite load remaining mostly below about 12%, no sharp cut-off; inactive = mostly above about 10%;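 also: 100% = mean of DMSO negative control wells on the same plate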). As to conditions: P. berghei liver stage in HepG2, luciferase luminescence, concentration not given here; parasite load remaining: stronger effect = lower value; viability: measured here: HepG2 viability without parasites.
A short description of test [3]: stimulators of nuclear beta-catenin in C2C12, primary screen, imaging, WNT3A-conditioned medium, mouse C2C12, NPC library (AID 1117326; in the data active = nuclear beta-catenin stimulation mostly above about 4.2%, no sharp cut-off; inactive = mostly below about 10%). As to conditions: stronger effect = higher value.
A short description of test [4]: stimulators of insulin release from INS-1E, primary screen, cell-based, 5 mM glucose, NPC library (AID 1117329;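 active = compound raises insulin release from rat beta cells at 5 mM glucose, no numeric limit stated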). As to conditions: rat INS-1E insulin secretion, at 10 µM, stronger effect = higher value.
Test [5] is described as follows: growth inhibition of GSK3B-pretreated HCT116 cells – cell-based, CellTiter-Glo, 0.2 to 20 µM (AID 1117336;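 active = compounds lowering colon cancer cell viability after pretreatment blocking the GSK3B kinase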). As to conditions: HCT116 viability after GSK3B inhibitor, at 20 µM, stronger effect = higher value. (Cellular ATP, detected with luciferase, serves as a proxy for viable cell number.)
A short description of test [6]: inhibition of endothelial tube formation, primary screen, imaging, VEGF stimulated, CD31 staining, tube area, NPC library (AID 1117340;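 active = compound that reduces growth-factor-driven endothelial tube area in a mixed cell culture, no cutoff stated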). As to conditions: VEGF-stimulated ADSC/ECFC co-culture, at 10 µM, stronger effect = higher value.
A short description of test [7]: glucagon-like peptide 1 release enhancers, primary assay, NCI-H716 cell line, NPC library (AID 1117341;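 active = compound raises GLP1 secretion from the human gut endocrine cells, with no numeric limit stated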). As to conditions: NCI-H716 cells, at 10 µM, stronger effect = higher value.
Test [8] is described as follows: HCT116 colon cancer cell growth inhibition, primary screen, CellTiter-Glo luminescence, NPC library (AID 1117342;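 active = compounds that lower survival of HCT116 colon cancer cells in the luminescence readout, no numeric limit stated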). As to conditions: at 20 µM (top of the series).
Test [9] is described as follows: CellTiter-Glo luminescent readout of SW480 viability loss, NPC library primary (AID 1117343). As to conditions: CellTiter-Glo luminescence; at 20 µM (top of the series).
Test [10] is described as follows: decreased DLD-1 cellular survival, CellTiter-Glo luminescent readout, NPC compound collection, primary HTS (AID 1117346;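 active = compounds that lower survival of DLD-1 colon cancer cells in the luminescence readout, no cutoff given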). As to conditions: DLD-1 viability, CellTiter-Glo luminescence; at 20 µM (top of the series).
The nature of test [11]: sensitizers of A549 cells to miR-34 induction, primary screen, imaging, A549 dox-inducible miR-34, nuclei and caspase counts (AID 1347080;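 active = compounds whose cell count with miR-34 switched on is under 0.7 times the count with it off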). As to conditions: A549 miR-34 inducible, Hoechst nuclei count, 48 h.
A short description of test [12]: survival rescue of mitochondrial mutant cells in low glucose, primary screen, MELAS cybrids, Rieske KO mouse fibroblasts, CellTiter-Glo (AID 1508586;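 active = mean z-score across replicates of 1.96 or higher in either the MELAS or the Rieske mutant cell line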;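 also: z relative to plate mean and SD of compound and empty wells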).
Test [13] addresses NAD(+) hydrolase SARM1 (Homo sapiens) (UniProt Q6SZW1). Nature of the test: SARM1 TIR NADase inhibitors, cell lysate, NAD-Glo luminescence (AID 1508614;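 active = compound whose remaining NAD level is above about 45 nM, limit read from the data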;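 also: higher remaining NAD means stronger inhibition of SARM1 NADase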). As to conditions: SAM-TIR HEK293T lysate NADase, at 1 µM, stronger effect = higher value.
The mark [14] stands for this setting: measured here: relative caspase fold change +Dox/-Dox.
The mark [15] stands for this setting: measured here: total cells with miR-34 induction, stronger effect = lower value.
Setting [16] is: measured here: total cells without miR-34 induction.
The mark [17] stands for this setting: MELAS cybrid survival, CellTiter-Glo 48 h, stronger effect = higher value.
Setting [18] is: Rieske KO mouse fibroblast survival, CellTiter-Glo 72 h.
[19] abbreviates: stronger effect = lower value, cell number ratio, induced over uninduced.

Calls of active or inactive are those of the source.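 The calls were made as follows, unless noted: active = compounds that lower viability of the colon cancer cells in the luminescence readout, with no numeric limit stated; inactive = the rest.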

NAD(+) hydrolase SARM1 (Homo sapiens), sequence (Q6SZW1 whole entry, looked up): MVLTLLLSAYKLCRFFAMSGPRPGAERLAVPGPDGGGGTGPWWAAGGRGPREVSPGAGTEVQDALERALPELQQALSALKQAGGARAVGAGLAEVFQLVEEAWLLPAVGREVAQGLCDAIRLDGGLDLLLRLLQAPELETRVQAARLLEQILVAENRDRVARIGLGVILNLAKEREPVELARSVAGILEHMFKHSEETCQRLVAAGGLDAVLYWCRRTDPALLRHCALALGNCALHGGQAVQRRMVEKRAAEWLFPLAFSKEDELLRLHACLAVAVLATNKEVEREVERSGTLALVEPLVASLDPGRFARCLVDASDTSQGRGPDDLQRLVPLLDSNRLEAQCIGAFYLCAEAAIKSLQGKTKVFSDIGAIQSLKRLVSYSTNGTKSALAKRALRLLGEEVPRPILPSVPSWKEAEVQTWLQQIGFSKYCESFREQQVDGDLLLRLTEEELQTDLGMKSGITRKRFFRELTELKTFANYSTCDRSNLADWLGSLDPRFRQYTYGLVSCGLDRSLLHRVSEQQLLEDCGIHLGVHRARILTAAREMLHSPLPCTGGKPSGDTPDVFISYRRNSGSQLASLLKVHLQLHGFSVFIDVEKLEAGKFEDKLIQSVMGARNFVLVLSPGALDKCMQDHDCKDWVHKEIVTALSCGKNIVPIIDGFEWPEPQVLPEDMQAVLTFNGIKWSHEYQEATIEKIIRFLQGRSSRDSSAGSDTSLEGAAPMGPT

Broadly, the viability is the share of living cells, or the viability signal relative to a control. Turning to `C[C@@H]1CN(C2CCC(C#N)(c3ccc(F)cc3)CC2)CC[C@]1(C(=O)O)c1ccccc1` (stereo partly specified), in [1], the survival is 4.42 (inactive). Moreover, the parasite load remaining in test [2] was 126% (inactive). Also, the viability in test [2] amounted to 76.2%. The nuclear beta-catenin stimulation in test [3] (at 10 µM) is 0% (inactive); in test [3] (stimulation, at 2 µM), 0.4%. The insulin secretion stimulation in [4] is -1.7% (inactive). Further, the viability decrease in test [5] was 18.6% (inactive). Also, the tube area decrease in test [6] was 9.6% (inactive). In addition, the GLP1 secretion stimulation in test [7] was 1.1% (inactive). Besides, the inhibition of viability in test [8] was 15.3% (inactive). Further, the viability decrease (inhibition) in [9] was 33.5% (inactive); in test [10] it was 30.7% (inactive). In addition, the fold change in test [11] (stronger effect = lower value) was 0.976 (inactive); in test [11] (setting [14]) it was 0.701. The figures for the cell count in test [11] (setting [15]) and in test [11] (setting [16]) were 9400 and 9630, respectively. For the same compound, the z-score in test [12] (setting [17]) was -1.75 (inactive); in test [12] (setting [18]), -1.19.

For `O=[N+]([O-])C(Br)(CO)CO`, the nuclear beta-catenin stimulation was 44.8% (active) in test [3] (at 10 µM) and 0% in test [3] (stimulation, at 2 µM). Moreover, in test [4], the insulin secretion stimulation was 20.2% (active). In addition, the viability decrease in test [5] was -19.2% (inactive). Besides, in [6], the tube area decrease is 106% (active). Besides, the GLP1 secretion stimulation in test [7] was -0.1% (inactive). The inhibition of viability in test [8] is 2.9% (inactive). For the same compound, the viability decrease (inhibition) in [9] was 88.9% (active); in test [10], 52.2% (active). Also, the remaining NAD in [13] was 51 nM (active).

For the compound `COC(C)(C)CCCC(C)C/C=C/C(C)=C/C(=O)OC(C)C` (stereo unspecified), the nuclear beta-catenin stimulation is 2% (inactive) in test [3] (at 10 µM) and 1% in [3] (stimulation, at 2 µM). In addition, the insulin secretion stimulation in [4] was 1.35% (inactive). Moreover, the viability decrease in [5] was 30.9% (inactive). For the same compound, the tube area decrease in test [6] is 2.7% (inactive). For the same compound, the GLP1 secretion stimulation in test [7] was 3.9% (inactive). Moreover, in test [8], the inhibition of viability was 42% (inactive). The viability decrease (inhibition) in test [9] was 9.6% (inactive); in [10], 17.2% (inactive). Also, the remaining NAD in test [13] is 10 nM (inactive).

For the compound `CCNCC(O)c1cccc(O)c1` (stereo unspecified), the survival in test [1] was 9.33 (inactive). Besides, the parasite load remaining in [2] is 95% (inactive). Also, in test [2], the viability came out at 69.4%. For the same compound, the nuclear beta-catenin stimulation is -1.1% (inactive) in [3] (at 10 µM) and 2.2% in test [3] (stimulation, at 2 µM). For the same compound, in test [4], the insulin secretion stimulation is 0.6% (inactive). In addition, in [5], the viability decrease is -11.3% (inactive). Also, the tube area decrease in test [6] is 0.2% (inactive). In addition, the GLP1 secretion stimulation in test [7] was -2.7% (inactive). Moreover, the inhibition of viability in test [8] is 1.7% (inactive). Also, the viability decrease (inhibition) in [9] is 15.1% (inactive); in [10], -2.7% (inactive). The results for the fold change in test [11] (setting [19]) and in test [11] (setting [14]) were 0.936 (inactive) and 0.593, respectively. The cell count in test [11] (setting [15]) amounted to 9690; in test [11] (setting [16]), 10400. For the same compound, the z-score in test [12] (setting [17]) is 0.575 (inactive); in [12] (setting [18]), 0.102.

Take `CC(C)NCC(O)c1ccccc1Cl` (stereo unspecified): the nuclear beta-catenin stimulation in test [3] (at 10 µM) is -0.5% (inactive); in [3] (stimulation, at 2 µM), 0.8%. Moreover, in test [4], the insulin secretion stimulation was 11.3% (inactive). In addition, the viability decrease in test [5] was -4.5% (inactive). In addition, the tube area decrease in [6] was 8.9% (inactive). Besides, the GLP1 secretion stimulation in test [7] is 3.1% (inactive). In addition, in test [8], the inhibition of viability is 0.8% (inactive). Also, the viability decrease (inhibition) in test [9] is 23.3% (inactive); in [10], 9% (inactive). Besides, the fold change was 0.961 (inactive) in test [11] (setting [19]) and 0.533 in test [11] (setting [14]). Also, the cell count is 8950 in test [11] (setting [15]) and 9320 in test [11] (setting [16]). For the same compound, the z-score in [12] (setting [17]) was -0.27 (inactive); in test [12] (setting [18]), -0.204.

Source of the values: PubChem BioAssay.
